Source: PubChem BioAssay (NCATS)
Inconclusive results are not listed. The source made the active and inactive calls. Unless noted, the call rests on the fitted dose curve; in most records, active means well fitted inhibition curve with a large enough effect; inconclusive means small, poorly fitted or top-dose-only effect; inactive means no such curve, though single readings can be large or run the other way.

How the values were obtained:
[1] = qHTS profiling of the MIPE4 collection as inhibitors of Plasmodium falciparum (HB3) proliferation (AID 743347; call rule not given here;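 further: plate controls were DMSO vehicle wells for no effect and artemisinin wells for full effect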); details: P. falciparum HB3 in erythrocytes, SYBR Green DNA, 72 h; at 28.5 µM (top of the series) unless noted
Summary of the method: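 Parasite DNA was quantified by SYBR Green I fluorescence (ex 485, em 535 nm) after overnight lysis in saponin/Triton buffer at room temperature. Cultures at 0.3% parasitemia and 2.5% hematocrit were first exposed to compound for 72 h at 37 C; signals were normalised to artemisinin (0.29 uM) and vehicle wells.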

[2] = High-throughput drug toxicity screening in the BPDCN cell line Gen2.2 (AID 1224824; call rule not given here;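 further: cells exposed to compounds for 48 h before reading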); details: Gen2.2 BPDCN cells; at 45.8 µM (top of the series) unless noted
Summary of the method: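 Gen2.2 cells, 500 per well in phenol red-free RPMI with 10% FBS, exposed to compounds 48 h at 37 C, 5% CO2; viability by CellTiter-Glo luminescence. Percent activity scaled to DMSO (100%) and 9.2 uM bortezomib final (0%).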

[3] = High-throughput drug toxicity screening in the BPDCN cell line Cal-1 (AID 1224825; call rule not given here); details: Cal-1 BPDCN cell viability, qHTS; at 45.8 µM (top of the series) unless noted
Summary of the method: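 CellTiter-Glo luminescence after 48 h compound exposure; percent activity scaled with DMSO as 100% and bortezomib (9.2 uM final) as 0%. Cal-1 cells seeded at 500/well in RPMI, 10% FBS, no phenol red.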

[4] = qHTS assay for measurement of the activity of small molecule inhibitors on Zika virus induced Caspase-3 activity in human iPSC derived neural progenitor cells (hNPCs) (AID 1224857); further: % of control where 0% means no effect; nearly all actives have a fitted effect of over 65% in size
Summary of the method: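 hNPCs seeded 350 cells/well, cultured 16–20 h; compounds added 1 h before ZIKV (2 FFU/cell), 37 C 6 h. Caspase-Glo 3/7 luminescence after 30 min RT; % inhibition from induction scaled to uninfected (0%) and infected (100%) wells.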

[5] = qHTS assay for measurement of the activity of small molecule inhibitors on Zika virus induced Caspase-3 activity in human astrocytoma cells (AID 1224859);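 further: plate controls were ZIKV-infected untreated cells for no effect and uninfected cells for full effect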
Summary of the method: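 Luminescence read-out (Caspase-Glo 3/7, 30 min RT) of caspase activity in SNB-19 cells infected 6 h with ZIKV, 2 FFU/cell, after 1 h compound pretreatment; % inhibition from induction normalised to uninfected (0%) and infected (100%) wells.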

[6] = qHTS Screen of the MIPE 4.0 Collection Against Ewings Sarcoma (RDES) (AID 1259252); further: nearly all actives have a fitted effect of over 35% in size; further: potency means the concentration at half of the fitted maximal effect
Summary of the method: (§1)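 Viability screen: 48 h incubation at 37C, 95% humidity, 5% CO2 with serially titrated compound, followed by CellTiter-Glo readout.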

[7] = qHTS Screen of the MIPE 4.0 Collection Against Ewings Sarcoma (TC71) (AID 1259253); further: nearly all actives have a fitted effect of over 40% in size; further: potency means the concentration at half of the fitted maximal effect
Summary of the method: as §1

[8] = qHTS Screen of the MIPE 4.0 Collection Against Ewings Sarcoma (EW8) (AID 1259255); further: nearly all actives have a fitted effect of over 35% in size; further: potency means the concentration at half of the fitted maximal effect;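 on viability: 100% = DMSO-treated cells and 0% = medium-only wells without cells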
Summary of the method: as §1

[9] = qHTS Screen of the MIPE 4.0 Collection Against Ewings Sarcoma (TC32) (AID 1259256); further: nearly all actives have a fitted effect of over 45% in size; further: potency means the concentration at half of the fitted maximal effect
Summary of the method: as §1

Row | Compound | growth, % of control [1] [%] | cell viability, % of control (lower = more cytotoxic) [2] [%] | viability (% of control) [3] [%] | Potency [4] | Potency [5] | Potency [6] | Potency [7] | Potency [8] | Potency [9]
1 | CCN(CC)CCCCNc1ncc2c(n1)N(C)C(=O)N(c1c(Cl)c(OC)cc(OC)c1Cl)C2 | 11.3 | 138 | 50.4 | inactive | inactive | 20900 nM (active) | 20900 nM (active) | 18700 nM (active) | 20900 nM (active)
2 | NC[C@H]1O[C@H](O[C@H]2[C@@H](O)[C@@H](O[C@H]3O[C@H](CO)[C@@H](O)[C@H](N)[C@@H]3O)[C@H](N)C[C@@H]2N)[C@H](N)C[C@H]1O | 88.3 | 200 | 123 | inactive | inactive | inactive | inactive | inactive | inactive
3 | COc1cccc2c1C(=O)c1c(O)c3c(c(O)c1C2=O)C[C@@](O)(C(=O)CO)C[C@@H]3O[C@H]1C[C@H](N)[C@H](OC2CCCCO2)[C@H](C)O1 (some centres not stated) | 3.44 | 5.53 | 1.87 | inactive | inactive | 1180 nM (active) | 662 nM (active) | 166 nM (active) | 3.7 nM (active)
4 | CCN(C(=O)c1c(O)c2c(Cl)cccc2n(C)c1=O)c1ccccc1 | 102 | 112 | 20.2 | inactive | inactive | inactive | inactive | inactive | inactive
5 | C#Cc1cccc(Nc2ncnc3cc(OCCOC)c(OCCO)cc23)c1 | 4.56 | 38.2 | 12.5 | inactive | inactive | 935 nM (active) | 18700 nM (active) | 9350 nM (active) | 8330 nM (active)
6 | COc1cc2c(cc1O)CCC1C2CC[C@@]2(C)C1CC[C@@H]2O (some centres not stated) | 59.7 | 95.2 | 10.9 | inactive | inactive | 7430 nM (active) | 2640 nM (active) | 3320 nM (active) | 2640 nM (active)
7 | CC(=O)OCC(=O)[C@@]12N=C(C)O[C@H]1C[C@H]1[C@@H]3CCC4=CC(=O)C=C[C@]4(C)[C@@H]3[C@@H](O)C[C@@]12C | 84 | 94.7 | 57.7 | inactive | inactive | inactive | inactive | inactive | inactive
8 | Oc1ccc(-c2ccc(-c3cc(Nc4cccc(CNC5CC5)c4)n[nH]3)cc2)c(O)c1 | 3.25 | 2.13 | 3.58 | inactive | inactive | 1480 nM (active) | 1870 nM (active) | 1870 nM (active) | 5900 nM (active)
9 | CC(=O)O[C@@]12CO[C@H]1C[C@H](O)[C@@]1(C)C(=O)[C@H](O)C3=C(C)[C@@H](OC(=O)C(O)[C@@H](NC(=O)OC(C)(C)C)c4ccccc4)C[C@@](O)([C@@H](OC(=O)c4ccccc4)[C@@H]21)C3(C)C (some centres not stated) | 4.16 | 22.4 | 8.89 | inactive | inactive | inactive | inactive | inactive | inactive
10 | FC(F)c1nc2ccccc2n1-c1nc(N2CCOCC2)nc(N2CCOCC2)n1 | 3.1 | 9.88 | 37.8 | inactive | inactive | 235 nM (active) | 590 nM (active) | 3720 nM (active) | 118 nM (active)
11 | CCCc1nc(C(C)(C)O)c(C(=O)O)n1Cc1ccc(-c2ccccc2-c2nn[nH]n2)cc1 | 61.6 | 110 | 103 | inactive | inactive | inactive | inactive | inactive | inactive
12 | O=C(C=Cc1ccc(CN(CCO)CCc2c[nH]c3ccccc23)cc1)NO | 2.54 | 4.89 | 3.46 | inactive | inactive | 209 nM (active) | 187 nM (active) | 148 nM (active) | 148 nM (active)
13 | C=C1C(=O)O[C@H]2[C@@H]1CCC(C)=CCC[C@@]1(C)O[C@@H]21 | 31.2 | 2.53 | 2.31 | inactive | inactive | 20900 nM (active) | 10500 nM (active) | 9350 nM (active) | 9350 nM (active)
